Test systems include NCI-H23 lung; NCI-H226 lung; NCI-H322M lung; HOP-62 NSCLC; NCI-H460 lung; NCI-H522 lung; A549/ATCC NSCLC; 786-0 renal; COLO 205 colon; DU-145 prostate.
Common to all, as to assay: NCI-60 one-dose screen, 48 h (100 = growth as untreated, 0 = no growth, -100 = all killed)
What all share (details): 10 µM

Compounds without any hit were thinned out: in the full panel of roughly 83,000, 20% have a hit.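 Testing used 96-well plates and a 48-hour single-concentration exposure. Example: -40 means 40% of the starting cells died.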 A number with no mark means an inactive call. Activity calls are given as the source filed them. Rule for the calls: active = growth percent below 10; inactive = the rest.

In the case of `COc1cc(Cl)cc(-c2nn(-c3cccc(NC(=O)Nc4cc(C(F)(F)F)cc(C(F)(F)F)c4)c3)cc2-c2ccncc2)c1`, the growth in the experiment with NCI-H23 lung is -6.14% (active); in the experiment on NCI-H226 lung it was -5.97% (active); in the experiment with NCI-H322M lung, 11%; with HOP-62 NSCLC, -41.1% (active); in the experiment with NCI-H460 lung it was 0.241% (active); in the experiment with NCI-H522 lung it was -15.6% (active). In addition, the growth in the experiment with A549/ATCC NSCLC was 5.14% (active); in the experiment on 786-0 renal, -26.9% (active); in the experiment on COLO 205 colon, -64% (active); with DU-145 prostate, 13.1%.
Turning to `CCN1CCCC1CNC(=O)c1ncc(-c2ccc(C(F)(F)F)cc2)c(NC2CCCCCC2)n1` (stereo not given), the growth in the experiment with NCI-H23 lung is 92.5%; with NCI-H226 lung, 86%; with NCI-H322M lung, 84.7%; with HOP-62 NSCLC it was 97%; with NCI-H460 lung, 80.4%; in the experiment on NCI-H522 lung it was 69.1%. Further, the growth was 77.2% with A549/ATCC NSCLC, 84.5% with 786-0 renal, 42.7% in the experiment with COLO 205 colon and 83.2% in the experiment with DU-145 prostate.
On to `Nc1ccc2c(c1)Cc1cc(N)c(Br)cc1-2`, for which the growth in the experiment with NCI-H23 lung is 92.1%; with NCI-H226 lung, 106%; in the experiment with NCI-H322M lung it was 113%; in the experiment with HOP-62 NSCLC, 93.4%; with NCI-H460 lung, 97%; with NCI-H522 lung it was 96.7%. Moreover, the growth in the experiment on A549/ATCC NSCLC is 100%; in the experiment with 786-0 renal it was 120%; with COLO 205 colon it was 107%; in the experiment with DU-145 prostate, 121%.
Take `C#Cc1ccc(-n2c(/C=C/c3cc(OC)cc(OC)c3)nc3ncccc3c2=O)cc1`: the growth in the experiment with NCI-H23 lung is 89%; in the experiment with NCI-H226 lung, 65.8%; with NCI-H322M lung, 72.5%; in the experiment with HOP-62 NSCLC it was 48.6%; with NCI-H460 lung, 94.6%; in the experiment on NCI-H522 lung, 7.88% (active). Moreover, the growth with A549/ATCC NSCLC was 68.4%; in the experiment with 786-0 renal, 81%; in the experiment on COLO 205 colon it was 117%; in the experiment on DU-145 prostate, 93.2%.
As for `CS(=O)(=O)Nc1cccc(-c2cc(-c3ccccc3Cl)c(C#N)c(N)n2)c1`, the growth was 38.7% with NCI-H23 lung; 53.4% in the experiment with NCI-H226 lung; 51.8% in the experiment with NCI-H322M lung; 45.8% in the experiment with HOP-62 NSCLC; 5.56% (active) with NCI-H460 lung; -7.33% (active) in the experiment on NCI-H522 lung. Also, the growth is 29.4% with A549/ATCC NSCLC, 46.7% with 786-0 renal, -0.179% (active) with COLO 205 colon and 8.95% (active) with DU-145 prostate.
With `c1ccc2c(c1)oc1c3cccnc3ccc21`, the growth in the experiment with NCI-H23 lung was 86.8%; in the experiment with NCI-H226 lung, 87.4%; in the experiment on NCI-H322M lung, 66%; in the experiment on HOP-62 NSCLC, 86.7%; with NCI-H460 lung it was 81.6%; in the experiment with NCI-H522 lung, 89.8%. In addition, the growth was 94.1% with A549/ATCC NSCLC, 94.4% with 786-0 renal, 104% in the experiment with COLO 205 colon and 102% in the experiment on DU-145 prostate.
As for `CCCCCCCC(C)NCCO` (stereo not given), the growth was 102% with NCI-H23 lung; 97.4% with NCI-H226 lung; 88.9% in the experiment with NCI-H322M lung; 99.3% with HOP-62 NSCLC; 106% with NCI-H460 lung; 84.9% in the experiment on NCI-H522 lung. The growth with A549/ATCC NSCLC was 93.5%; with 786-0 renal, 94.7%; with COLO 205 colon, 107%; in the experiment with DU-145 prostate, 106%.
Turning to `COc1ccc(-c2ccc(-c3ccc(C(=N)N)cn3)o2)cc1`, the growth in the experiment on NCI-H23 lung is 85.1%; in the experiment on NCI-H226 lung, 78.7%; with NCI-H322M lung, 77.6%; in the experiment with HOP-62 NSCLC, 72.1%; in the experiment with NCI-H460 lung, 82.2%; in the experiment on NCI-H522 lung, 76.6%. The growth is 69.5% with A549/ATCC NSCLC, 91.3% in the experiment on 786-0 renal, -41.2% (active) in the experiment on COLO 205 colon and 88.6% in the experiment on DU-145 prostate.
On to `O=C1/C(=C\c2ccccc2)CN(C(=O)c2ccccc2)C/C1=C\c1ccccc1`, for which the growth with NCI-H23 lung is 57.5%; in the experiment on NCI-H226 lung it was 37.3%; with NCI-H322M lung, 75.8%; with HOP-62 NSCLC it was 37.1%; in the experiment with NCI-H460 lung, 60.1%; with NCI-H522 lung, -0.751% (active). Moreover, the growth in the experiment on A549/ATCC NSCLC was 61.1%; with 786-0 renal, 2.68% (active); with COLO 205 colon, 41.5%; with DU-145 prostate it was 24.6%.
Consider `COc1ccc2c(c1)sc1nc(-c3ccccc3)c(-c3ccsc3)n12`, for which the growth in the experiment on NCI-H23 lung was 36%; in the experiment with NCI-H226 lung, 55.8%; in the experiment with NCI-H322M lung it was 53.4%; in the experiment on HOP-62 NSCLC, 36.8%; in the experiment on NCI-H460 lung, 7.9% (active); in the experiment on NCI-H522 lung it was -13.4% (active). Moreover, the growth is 31.1% in the experiment with A549/ATCC NSCLC, 57.5% with 786-0 renal, 3.28% (active) in the experiment on COLO 205 colon and 3.69% (active) in the experiment with DU-145 prostate.
Consider `Cc1cc2c(C)c3cc(C)c(N)cc3nc2cc1N`, for which the growth is 17.1% in the experiment with NCI-H23 lung; 10.1% in the experiment with NCI-H226 lung; -12.5% (active) with NCI-H322M lung; 3.24% (active) with HOP-62 NSCLC; -20.5% (active) in the experiment with NCI-H460 lung; -49.4% (active) in the experiment with NCI-H522 lung. In addition, the growth in the experiment on A549/ATCC NSCLC is 4.93% (active); in the experiment with 786-0 renal, 28%; with COLO 205 colon it was 1.41% (active); in the experiment on DU-145 prostate, 10.6%.
Consider `COc1cc(-c2cc(C(=O)N3CCN(C(=O)c4ccccc4NCc4ccco4)CC3)nc3cc(-c4ccccc4)nn23)cc(OC)c1OC`, for which the growth in the experiment with NCI-H23 lung was 56.7%; in the experiment with NCI-H226 lung, 57%; in the experiment on NCI-H322M lung, 13.5%; with HOP-62 NSCLC, 45.2%; in the experiment on NCI-H460 lung it was 7.61% (active); with NCI-H522 lung, -6.6% (active). Besides, the growth is 24.6% with A549/ATCC NSCLC, 31.6% in the experiment with 786-0 renal, -16.7% (active) in the experiment with COLO 205 colon and 2.04% (active) in the experiment on DU-145 prostate.
With `CC(C)(C)c1ccc(N2CSC(=S)N(c3ccc(C(C)(C)C)cc3)C2)cc1`, the growth was 86.5% in the experiment on NCI-H23 lung; 93.2% in the experiment on NCI-H226 lung; 86.7% in the experiment with NCI-H322M lung; 88.2% with HOP-62 NSCLC; 91.7% in the experiment on NCI-H460 lung; -14.2% (active) in the experiment on NCI-H522 lung. The growth in the experiment on A549/ATCC NSCLC was 38%; with 786-0 renal it was 103%; in the experiment with COLO 205 colon it was 92.5%; in the experiment on DU-145 prostate, 123%.
For `CCOC(=O)C1CCc2c(ccc3ccccc23)N1CCC#N` (stereo not given), the growth in the experiment on NCI-H23 lung was 89.7%; with NCI-H226 lung, 98.7%; in the experiment with NCI-H322M lung, 85.7%; with HOP-62 NSCLC, 101%; in the experiment with NCI-H460 lung, 109%; in the experiment on NCI-H522 lung, 93.3%. Moreover, the growth with A549/ATCC NSCLC is 104%; in the experiment with 786-0 renal it was 100%; with COLO 205 colon it was 119%; with DU-145 prostate, 111%.

Source of the values: PubChem BioAssay (NCI).
